Experimental data as given in PubChem BioAssay (NCATS).
Several values for one entry are separate records, joined by “and”; a condition that tells them apart may be missing. Identical values can stand only once. Results filed as inconclusive are left out. Activity calls are given as the source filed them. Unless noted, calls come from the whole dose curve; as a rule, active = well fitted curve in the direction sought with a large enough effect; inconclusive = small, poorly fitted or top-dose-only effect, or another doubt; inactive = no such curve, though single readings can be large; an effect the other way counts as inactive or inconclusive.

Experiments:
[1] = target: Glucocorticoid receptor (Homo sapiens) (UniProt P04150); assay: qHTS assay for small molecule agonists of glucocorticoid receptor signaling (AID 588532; active = well fitted curve in the direction sought with a large enough effect in the signal ratio, with a control signal flat; the % refers to the signal ratio;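 note: 100% = dexamethasone at 0.1 µM and 0% = DMSO only wells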); details: HeLa MMTV-bla, beta-lactamase ratio, agonist, 18 h; stronger effect = higher value; percent of dexamethasone control, DMSO zero
Sequence of Glucocorticoid receptor (Homo sapiens) (P04150 whole entry, looked up): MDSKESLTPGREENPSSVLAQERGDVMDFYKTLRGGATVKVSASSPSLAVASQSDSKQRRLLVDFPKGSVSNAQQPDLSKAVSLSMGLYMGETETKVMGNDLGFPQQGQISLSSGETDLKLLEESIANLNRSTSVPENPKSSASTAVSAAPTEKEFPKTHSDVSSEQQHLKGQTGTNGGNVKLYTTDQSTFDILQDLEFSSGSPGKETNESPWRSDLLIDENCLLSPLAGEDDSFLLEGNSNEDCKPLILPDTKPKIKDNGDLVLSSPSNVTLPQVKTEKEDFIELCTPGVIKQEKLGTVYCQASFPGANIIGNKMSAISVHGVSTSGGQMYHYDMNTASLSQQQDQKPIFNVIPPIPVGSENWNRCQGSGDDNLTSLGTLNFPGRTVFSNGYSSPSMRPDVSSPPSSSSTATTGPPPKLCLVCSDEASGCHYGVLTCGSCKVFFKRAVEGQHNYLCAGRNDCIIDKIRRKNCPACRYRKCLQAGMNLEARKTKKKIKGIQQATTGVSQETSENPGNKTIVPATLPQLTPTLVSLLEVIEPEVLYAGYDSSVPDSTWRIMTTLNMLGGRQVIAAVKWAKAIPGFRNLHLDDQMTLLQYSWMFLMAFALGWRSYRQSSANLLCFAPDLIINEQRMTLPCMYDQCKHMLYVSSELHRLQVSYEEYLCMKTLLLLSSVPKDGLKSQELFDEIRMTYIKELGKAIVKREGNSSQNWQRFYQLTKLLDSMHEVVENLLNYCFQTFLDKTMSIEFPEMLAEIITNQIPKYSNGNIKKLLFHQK
Method in brief: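 Quantitative HTS using CellSensor MMTV-bla HeLa cells in charcoal/dextran-treated serum; compounds tested up to 92 uM. After 18 h at 37 C, CCF4 dye reported reporter induction.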

[2] = target: Glucocorticoid receptor (Homo sapiens) (UniProt P04150); assay: qHTS assay for small molecule antagonists of glucocorticoid receptor signaling (AID 588533; active = well fitted inhibition curve with a large enough effect in the signal ratio, with a control signal flat, not every such curve was filed as active; the % refers to the signal ratio;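 note: cells stimulated with 2 nM dexamethasone as agonist; % is set by controls: 0 for no effect and ±100 for the full control effect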)
Method in brief: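 Antagonist-mode qHTS: compound titrations added to GRE-bla HeLa cells, then dexamethasone 2 nM final; 18 h, 37 C. CCF4 FRET fluorescence normalized to dexamethasone and DMSO; IC50 from Hill fit.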

[3] = target: Vitamin D3 receptor (Homo sapiens) (UniProt P11473); assay: qHTS assay for small molecule agonists of vitamin D receptor signaling (AID 588543; calls by dose curve;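 note: 0% = DMSO basal and 100% = reference agonist control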)
Sequence of Vitamin D3 receptor (Homo sapiens) (P11473 whole entry, looked up): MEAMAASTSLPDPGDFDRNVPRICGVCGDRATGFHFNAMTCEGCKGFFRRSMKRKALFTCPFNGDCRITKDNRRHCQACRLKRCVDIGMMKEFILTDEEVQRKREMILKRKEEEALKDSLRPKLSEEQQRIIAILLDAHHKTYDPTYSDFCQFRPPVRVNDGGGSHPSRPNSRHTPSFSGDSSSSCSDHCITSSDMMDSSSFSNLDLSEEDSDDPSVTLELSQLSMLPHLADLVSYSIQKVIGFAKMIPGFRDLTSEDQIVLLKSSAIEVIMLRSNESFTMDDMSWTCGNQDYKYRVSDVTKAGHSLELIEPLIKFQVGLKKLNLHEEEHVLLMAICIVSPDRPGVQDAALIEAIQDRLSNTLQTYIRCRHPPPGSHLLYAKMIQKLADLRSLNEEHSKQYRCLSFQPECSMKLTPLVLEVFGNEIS
Method in brief: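 qHTS in agonist mode: compound titrations stimulate a VDR-driven β-lactamase reporter in HEK293T cells over 16 h at 37 °C. Response normalized to 50 nM 1α,25-dihydroxyvitamin D3 = 100%, DMSO = 0%; Hill fitting gives EC50 and maximal response.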

[4] = target: Thyroid hormone receptor beta (Homo sapiens) (UniProt P10828); assay: qHTS assay for small molecule agonists of thyroid hormone receptor beta signaling (AID 588545; calls by dose curve; note: potency is the fitted concentration of half-maximal effect;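 for activation: 0% = DMSO only and 100% = 10 nM T3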)
Sequence of Thyroid hormone receptor beta (Homo sapiens) (P10828 whole entry, looked up): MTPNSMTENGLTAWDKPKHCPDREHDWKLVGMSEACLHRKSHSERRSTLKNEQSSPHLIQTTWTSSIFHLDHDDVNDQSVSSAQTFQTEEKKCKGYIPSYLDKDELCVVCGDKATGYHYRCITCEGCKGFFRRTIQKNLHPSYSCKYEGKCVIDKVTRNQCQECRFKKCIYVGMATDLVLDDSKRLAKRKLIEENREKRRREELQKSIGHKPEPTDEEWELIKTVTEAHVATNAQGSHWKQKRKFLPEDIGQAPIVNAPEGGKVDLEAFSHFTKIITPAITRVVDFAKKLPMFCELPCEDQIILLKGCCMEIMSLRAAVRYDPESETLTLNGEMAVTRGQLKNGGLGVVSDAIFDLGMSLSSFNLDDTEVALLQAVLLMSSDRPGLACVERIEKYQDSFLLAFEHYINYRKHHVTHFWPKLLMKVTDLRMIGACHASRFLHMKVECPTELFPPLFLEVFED
Method in brief: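 Beta-lactamase reporter activity under TR response element control is measured in HEK 293 cells after 18 hrs compound exposure. Signal is ratiometric CCF4 fluorescence, 460/530 nm.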

[5] = target: Thyroid hormone receptor beta (Homo sapiens) (UniProt P10828); assay: qHTS assay for small molecule antagonists of thyroid hormone receptor beta signaling (AID 588547; active = well fitted inhibition curve with a large enough effect in the signal ratio, with a control signal flat, not every such curve was filed as active; the % refers to the signal ratio;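 note: cells stimulated with 0.4 nM T3 agonist during compound exposure; series mostly up to about 77 µM; % is set by controls: 0 for no effect and ±100 for the full control effect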); details: TR-UAS-bla HEK293, beta-lactamase ratio, antagonist mode, 18 h
Method in brief: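 Inhibition of T3-driven (0.4nM final) beta-lactamase reporter activity was measured over 0.59 nM to 92 uM compound after 18 h at 37 C. The cells were GripTite HEK293 TR-UAS-bla in charcoal/dextran-stripped serum, with CCF4 ratio read-out and IC50 from Hill fits.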

[6] = qHTS assay for small molecule agonists of the antioxidant response element (ARE) signaling pathway (AID 651741; active = well fitted activation curve with a large enough effect in the signal ratio; the % refers to the signal ratio; note: potency is the fitted concentration of half-maximal effect; for activation: % of control where 0% means no effect)
Method in brief: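 Agonist activity is measured as ARE-driven beta-lactamase expression in a stable HepG2 reporter line, using 16 h compound treatment at 37 C and a FRET substrate fluorescence readout after 2 h.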

[7] = qHTS assay for small molecule activators of the p53 signaling pathway (AID 651743; active = well fitted activation curve with a large enough effect in the signal ratio, not every such curve was filed as active; the % refers to the signal ratio; note: potency is the fitted concentration of half-maximal effect; for activation: series mostly up to about 92 µM; % of control where 0% means no effect); details: HCT-116 p53RE-bla, beta-lactamase FRET ratio, 16 h; activation: stronger effect = higher value
Method in brief: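 A beta-lactamase reporter under p53 response element control, stably carried by HCT-116 cells, reported pathway activation. Test compounds were applied for 16 hours at 37 C, and fluorescence was measured 2 hours after adding the B/G FRET substrate.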

[8] = qHTS assay for small molecule activators of the nuclear factor-kappa B (NF-kB) signaling pathway (AID 651749; active = well fitted activation curve with a large enough effect in the signal ratio; the % refers to the signal ratio; note: potency is the fitted concentration of half-maximal effect; for activation: series mostly up to about 77 µM; % of control where 0% means no effect); details: NF-kB-bla ME-180 cells, beta-lactamase FRET ratio, 16 h; activation: stronger effect = higher value
Method in brief: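 FRET-based beta-lactamase detection in ME-180 cells reports NF-kB response-element-driven transcription following overnight (16 hr) compound treatment.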

[9] = qHTS assay for environmental chemicals that activate the Aryl hydrocarbon Receptor (AhR) signaling pathway (AID 651777); details: 1A2-DRE human hepatoma cells, luciferase, 24 h; activation: stronger effect = higher value; note: % of control where 0% means no effect; nearly all actives have a fitted effect of over 15% in size
Method in brief: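 Luminescence read-out: One-Glo added for 30 min at RT after 24 hr compound treatment (37 C, 5% CO2) of human hepatoma cells expressing a DRE/CYP1A2 promoter–luciferase reporter; increased signal indicates AhR activation.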

[10] = qHTS assay for small molecule agonists of the antioxidant response element (ARE) signaling pathway measured by Nrf2-dependant transcriptional activity (AID 720636; active = well fitted curve in the direction sought with a large enough effect in the repeat runs; an effect the other way counts as inactive or inconclusive;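 note: HepG2 cells with an ARE-driven luciferase reporter; % of control where 0% means no effect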)
Method in brief: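 HepG2 ARE-luc reporter line, 1% dialyzed FBS; 6 hr attachment at 37 C, compound pinned in, 16 hr at 37 C/5% CO2; ONE-Glo, 30 min RT, luminescence read.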

[11] = qHTS assay for small molecule agonists of the antioxidant response element (ARE) signaling pathway measured by Nrf2-dependant transcriptional activity - cell viability counter screen (AID 720653; active = well fitted curve in the direction sought with a large enough effect in the repeat runs; an effect the other way counts as inactive or inconclusive; note: % is set by controls: 0 for no effect and ±100 for the full control effect); details: ARE-bla HepG2 viability, CellTiter-Glo ATP luminescence, 16 h; max response: stronger effect = lower value
Method in brief: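 Cytotoxicity counter screen: intracellular ATP quantified by CellTiter-Glo luminescence in the same ARE-bla HepG2 plates, after 16 h compound exposure and a 2 h beta-lactamase substrate step.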

[12] = qHTS assay for cell viability of HEK293 cells (AID 743288); details: ATP luminescence (CellTiter-Glo), 18 h; max response: stronger effect = lower value; note: % is set by controls: 0 for no effect and ±100 for the full control effect; nearly all actives have a fitted effect of over 50% in size
Method in brief: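 Quantitative high-throughput screen: compounds were pinned onto parental HEK293 cells (2,000 per well) after a minimum 5 h settling at 37 C, incubated 18 h at 37 C, and intracellular ATP measured by luciferase luminescence.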

[13] = qHTS assay for cell viability of the p53RE-bla HCT-116 cell line (AID 743292); note: % is set by controls: 0 for no effect and ±100 for the full control effect; nearly all actives have a fitted effect of over 55% in size
Method in brief: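 Luminescent ATP quantitation (CellTiter-Glo) served as the viability read-out; reagent was added after 16 h compound exposure at 37 C and read after 30 min at room temperature. Cells: p53RE-bla HCT-116, 4,000 per well.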

[14] = target: Nuclear receptor subfamily 1 group I member 2 (Rattus norvegicus) (UniProt Q9R1A7); assay: qHTS assay for small molecule activators of the rat pregnane X receptor (rPXR) signaling pathway (AID 651751; call rule not given here; note: 0% is about no effect); details: rPXR reporter cells, luciferase (One-Glo), 24 h
Sequence of Nuclear receptor subfamily 1 group I member 2 (Rattus norvegicus) (Q9R1A7 whole entry, looked up): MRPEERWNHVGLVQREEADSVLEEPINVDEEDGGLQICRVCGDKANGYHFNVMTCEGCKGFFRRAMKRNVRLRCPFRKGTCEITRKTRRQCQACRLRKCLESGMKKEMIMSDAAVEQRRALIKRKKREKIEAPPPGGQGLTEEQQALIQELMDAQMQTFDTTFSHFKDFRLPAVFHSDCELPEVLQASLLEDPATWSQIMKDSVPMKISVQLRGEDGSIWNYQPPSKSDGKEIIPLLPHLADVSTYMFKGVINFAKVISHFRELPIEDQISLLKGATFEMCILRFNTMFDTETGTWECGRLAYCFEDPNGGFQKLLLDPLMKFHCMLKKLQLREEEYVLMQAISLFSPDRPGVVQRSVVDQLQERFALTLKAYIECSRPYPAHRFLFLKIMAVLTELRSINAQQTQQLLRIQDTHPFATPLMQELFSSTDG

[15] = qHTS assay for small molecule activators of the human pregnane X receptor (PXR) signaling pathway (AID 720659; call rule not given here; note: 0% is about no effect)
[16] = target: Peroxisome proliferator-activated receptor gamma (Homo sapiens) (UniProt P37231); assay: qHTS assay for small molecule antagonists of peroxisome proliferator-activated receptor gamma signaling (AID 588537; active = well fitted inhibition curve with a large enough effect in the signal ratio, with a control signal flat, not every such curve was filed as active; the % refers to the signal ratio;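 note: reporter cells co-stimulated with 50 nM rosiglitazone agonist during compound treatment; % of control where 0% means no effect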)
Sequence of Peroxisome proliferator-activated receptor gamma (Homo sapiens) (P37231 whole entry, looked up): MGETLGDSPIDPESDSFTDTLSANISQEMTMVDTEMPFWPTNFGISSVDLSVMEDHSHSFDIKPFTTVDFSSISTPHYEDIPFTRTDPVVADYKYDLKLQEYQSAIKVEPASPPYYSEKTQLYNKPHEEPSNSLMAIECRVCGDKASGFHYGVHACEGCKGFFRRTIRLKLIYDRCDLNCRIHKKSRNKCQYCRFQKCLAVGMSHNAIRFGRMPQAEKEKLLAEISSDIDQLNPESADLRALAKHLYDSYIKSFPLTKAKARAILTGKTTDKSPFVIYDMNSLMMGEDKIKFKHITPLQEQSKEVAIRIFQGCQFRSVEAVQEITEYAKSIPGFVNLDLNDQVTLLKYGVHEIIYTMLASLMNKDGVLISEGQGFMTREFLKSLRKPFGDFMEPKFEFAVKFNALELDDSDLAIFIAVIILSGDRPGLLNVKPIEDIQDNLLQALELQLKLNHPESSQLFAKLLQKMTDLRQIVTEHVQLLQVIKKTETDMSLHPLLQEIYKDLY
Method in brief: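 Cell-based beta-lactamase assay; GW9662 served as the antagonist control. Stimulation used rosiglitazone, final 50 nM, 16 h, 37 C.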

[17] = target: Peroxisome proliferator-activated receptor alpha (Homo sapiens) (UniProt Q07869); assay: qHTS assay for small molecule agonists of the peroxisome proliferator-activated receptor alpha (PPARalpha) signaling pathway (AID 651778); details: PathHunter PPARalpha complementation, chemiluminescence, 6 h; max response: stronger effect = higher value; note: % of control where 0% means no effect
Sequence of Peroxisome proliferator-activated receptor alpha (Homo sapiens) (Q07869 whole entry, looked up): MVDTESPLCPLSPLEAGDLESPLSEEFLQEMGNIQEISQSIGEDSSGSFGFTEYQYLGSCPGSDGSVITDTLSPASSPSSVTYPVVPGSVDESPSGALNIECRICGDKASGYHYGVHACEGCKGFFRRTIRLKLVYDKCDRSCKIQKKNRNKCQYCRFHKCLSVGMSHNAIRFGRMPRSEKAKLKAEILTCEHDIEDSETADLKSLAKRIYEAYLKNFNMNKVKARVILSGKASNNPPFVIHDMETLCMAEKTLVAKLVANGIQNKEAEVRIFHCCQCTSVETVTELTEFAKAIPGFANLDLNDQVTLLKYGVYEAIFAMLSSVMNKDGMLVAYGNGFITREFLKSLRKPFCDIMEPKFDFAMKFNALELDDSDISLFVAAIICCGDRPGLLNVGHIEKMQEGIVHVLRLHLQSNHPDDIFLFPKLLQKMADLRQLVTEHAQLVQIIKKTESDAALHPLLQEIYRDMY
Method in brief: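 Chemiluminescence from complemented enzyme reported PPARalpha activation in cells after 6 hr of compound treatment at 37 C. The detection reagent was incubated for 60 min at room temperature, and compounds were scored as agonists.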

[18] = qHTS assay for small molecule antagonists of peroxisome proliferator-activated receptor delta signaling (AID 588535; active = well fitted inhibition curve with a large enough effect in the signal ratio, with a control signal flat, not every such curve was filed as active; the % refers to the signal ratio;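 for max response: cells co-treated with a PPAR-delta agonist as stimulator during compound exposure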); details: HEK293T PPARd-UAS-bla, beta-lactamase FRET ratio, 18 h; 460 nm channel
Method in brief: (§1)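 Antagonist-mode qHTS using GeneBLAzer PPAR-delta-UAS-bla HEK293T cells; compound exposure 18 hrs at 37 C over a titration. Ratiometric CCF4 fluorescence at 460/530 nm; concentration-response points fitted to the Hill equation.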

[19] = target: Peroxisome proliferator-activated receptor delta (Homo sapiens) (UniProt Q03181); assay: as above
Sequence of Peroxisome proliferator-activated receptor delta (Homo sapiens) (Q03181 whole entry, looked up): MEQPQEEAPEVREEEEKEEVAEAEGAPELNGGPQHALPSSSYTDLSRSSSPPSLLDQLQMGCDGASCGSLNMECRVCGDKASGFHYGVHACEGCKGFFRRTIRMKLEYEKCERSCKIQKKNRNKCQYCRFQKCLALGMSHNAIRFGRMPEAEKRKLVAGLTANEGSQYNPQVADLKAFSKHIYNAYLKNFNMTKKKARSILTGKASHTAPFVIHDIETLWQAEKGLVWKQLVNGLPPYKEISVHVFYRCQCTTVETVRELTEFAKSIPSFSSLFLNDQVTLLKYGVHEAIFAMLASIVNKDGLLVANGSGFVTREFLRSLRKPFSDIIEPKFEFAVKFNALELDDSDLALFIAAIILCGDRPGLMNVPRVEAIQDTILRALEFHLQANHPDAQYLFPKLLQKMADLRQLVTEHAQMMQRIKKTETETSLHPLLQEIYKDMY
Method in brief: as §1

[20] = target: Vitamin D3 receptor (Homo sapiens) (UniProt P11473); assay: qHTS assay for small molecule antagonists of vitamin D receptor signaling (AID 588541; calls by dose curve;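 note: receptor activated by calcitriol during compound treatment; series mostly up to about 77 µM; % is set by controls: 0 for no effect and ±100 for the full control effect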)
Method in brief: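 Antagonist-mode beta-lactamase reporter assay: HEK293T VDR-UAS-bla cells were exposed to titrated compound alongside 1-alpha,25-dihydroxyvitamin D3 at 3 nM final for 16 h. Values were normalized to the 50 nM agonist control and DMSO basal, with IC50 and efficacy from Hill equation fits.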

[21] = qHTS assay for small molecule agonists of retinoid X receptor alpha signaling (AID 588544; calls by dose curve;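 for activation: 0% = DMSO basal wells and 100% = reference agonist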); details: HEK293T RXRa-UAS-bla, beta-lactamase reporter, 18 h; 530 nm emission
[22] = target: Retinoic acid receptor RXR-alpha (Homo sapiens) (UniProt P19793); assay: as above
Sequence of Retinoic acid receptor RXR-alpha (Homo sapiens) (P19793 whole entry, looked up): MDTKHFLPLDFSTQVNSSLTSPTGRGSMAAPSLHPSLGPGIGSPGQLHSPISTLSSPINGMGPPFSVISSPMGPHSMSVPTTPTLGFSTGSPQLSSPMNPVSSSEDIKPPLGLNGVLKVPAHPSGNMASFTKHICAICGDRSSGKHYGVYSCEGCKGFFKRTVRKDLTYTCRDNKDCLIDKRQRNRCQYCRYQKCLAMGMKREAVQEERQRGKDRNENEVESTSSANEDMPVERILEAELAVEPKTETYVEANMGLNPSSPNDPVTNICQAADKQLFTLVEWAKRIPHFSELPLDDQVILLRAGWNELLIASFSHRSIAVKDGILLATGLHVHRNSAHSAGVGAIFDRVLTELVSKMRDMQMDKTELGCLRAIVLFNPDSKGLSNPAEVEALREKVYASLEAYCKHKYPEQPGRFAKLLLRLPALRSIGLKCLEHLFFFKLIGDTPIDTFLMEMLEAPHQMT

[23] = qHTS assay for small molecule antagonists of retinoid X receptor alpha signaling (AID 588546; active = well fitted inhibition curve with a large enough effect in the signal ratio, with a control signal flat, not every such curve was filed as active; the % refers to the signal ratio); details: HEK293T RXRa-UAS-bla, beta-lactamase ratio, antagonist mode; measured here: W530 green channel, cytotoxicity proxy
Method in brief: (§2)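 Beta-lactamase reporter inhibition, read as CCF4 fluorescence ratio (ex 405, em 460/530 nm) after 2 h at RT. HEK293T UAS-bla cells, 2500/well, were stimulated with 9-cis-RA at 500 or 100 nM final alongside test compound for 18 h at 37 C.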

[24] = target: Retinoic acid receptor RXR-alpha (Homo sapiens) (UniProt P19793); assay: as above; details: HEK293T RXRa-UAS-bla, beta-lactamase ratio, antagonist mode
Method in brief: as §2

[25] = qHTS for Inhibitors of the vitamin D receptor (VDR): Hit Validation using a Texas Red Assay (AID 602201); note: potency is the fitted concentration of half-maximal effect
Method in brief: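 After a 2-hour room-temperature incubation, polarization of Texas-Red emission was read (Ex 595 nm/Em 615 nm). Final mix contained 7 nM Texas Red, 1.5 uM VDR-LBD and LG19078.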

For Oc1ccc(Nc2ccccc2)cc1, the activation [1] was -7.61% (inactive), the Potency [2] was “inactive” and the outcome [3] was “inactive”. The Potency [4] was “inactive”, the activity change % (negative = inhibition) [5] was -3.3% (inactive) and the Potency [6] was 24.3 µM (active). The activation [7] was 16.3% (inactive), the activation [8] was -2.8% (inactive) and the activation [9] was -0.687% (inactive). The Potency [10] was “inactive”, the max response [11] was -6.61% (inactive) and the max response [12] was -10.5% (inactive). The Potency [13] was “inactive”, the max response [14] was 0.0407% (inactive) and the outcome [15] was “inactive”.
With S=C([S-])NCCNC(=S)[S-].[Mn+2] the Potency [2] was “inactive”, the Potency [16] was “inactive” and the outcome [3] was “inactive”. The Potency [4] was “inactive”, the activity change % (negative = inhibition) [5] was -12.7% (inactive) and the activation [9] was 2.64% (inactive) and 10.8% (inactive). For the same compound, the max response [17] was -2% (inactive) and -3.91% (inactive), the max response [11] was -8.97% (inactive) and -21.3% (inactive) and the max response [12] was -16.3% (inactive). For the same compound, the Potency [13] was “inactive” and the max response [14] was -0.103% (inactive) and -4.92% (inactive).
With O=C=NC1CCC(CC2CCC(N=C=O)CC2)CC1 (centres undefined) the activation [1] was -3.36% (inactive), the max response [18] was 20.7% and the Potency [19] was “inactive”. The Potency [16] was “inactive”, the Potency [20] was “inactive” and the outcome [3] was “inactive”. For the same compound, the max response [21] was -11%, the Potency [22] was “inactive” and the Potency [4] was “inactive”. For the same compound, the max response [23] was -7.15%, the max response [24] was -13.6% (inactive) and the Potency [6] was “inactive”. For the same compound, the activation [7] was -0.886% (inactive), the activation [9] was 0.629% (inactive) and the max response [17] was -2.73% (inactive). The Potency [10] was “inactive”, the max response [11] was -1.04% (inactive) and the max response [12] was -9.19% (inactive). The Potency [13] was “inactive”, the max response [14] was -1.91% (inactive) and the outcome [15] was “inactive”.
With O=C1/C(=C/c2cccnc2)CCC/C1=C\c1cccnc1 the Potency [25] was 31.6 µM (active).
In the case of COc1ccc(Cl)cc1NC(=O)CCS(=O)(=O)c1nc(-c2cccs2)cc(C(F)(F)F)n1, the Potency [25] is reported as 11.2 µM (active).
With CCc1ccc(-n2nc3cc(C)c(N)cc3n2)cc1 the Potency [25] was 15.8 µM (active).
With O=C(O)CN1C(=O)/C(=C\c2cc(Br)ccc2OCc2ccc(Cl)cc2Cl)SC1=S the Potency [25] was “inactive”.
In the case of CC1(C)C(=O)N(Br)C(=O)N1Cl, the Potency [20] is reported as “inactive”, the outcome [3] is reported as “inactive” and the max response [21] is reported as -10%. For the same compound, the Potency [22] was “inactive”, the Potency [4] was “inactive” and the max response [23] was -9.45%. For the same compound, the max response [24] was -6.62% (inactive), the activity change % (negative = inhibition) [5] was -12% (inactive) and the activation [7] was 2.83% (inactive). The activation [8] was -2.38% (inactive), the activation [9] was 1.28% (inactive) and the max response [17] was -1.51% (inactive). For the same compound, the max response [11] was -11.1% (inactive), the max response [12] was -4.13% (inactive) and the Potency [13] was “inactive”. The max response [14] was 1.46% (inactive).
With c1cc2ccc3ccc4ccc5cccc6c(c1)c2c3c4c56 the Potency [4] was 25.1 µM (active), the Potency [6] was 21.7 µM (active) and the Potency [7] was 35.5 µM (active). For the same compound, the Potency [8] was 39.8 µM (active), the activation [9] was 6.27% (inactive) and the max response [17] was -2.73% (inactive). The Potency [10] was “inactive”, the max response [11] was -17.1% (inactive) and the max response [12] was -3.62% (inactive). The Potency [13] was “inactive” and the max response [14] was 0.241% (inactive).
With CCN(CC)c1ccc(NC(=O)c2ccccc2)cc1S(=O)(=O)Nc1ccccc1OC the Potency [25] was 10 µM (active).
